D3 ag – D3 dopamine receptor (human) agonism | P35462 | D3R DiscoveRx beta-arrestin cells, luminescence, 90 min | max activation, % | actives 0.58% (n = 410,000); in the data active = max activation above about 30%
Target sequence (P35462 whole entry, looked up): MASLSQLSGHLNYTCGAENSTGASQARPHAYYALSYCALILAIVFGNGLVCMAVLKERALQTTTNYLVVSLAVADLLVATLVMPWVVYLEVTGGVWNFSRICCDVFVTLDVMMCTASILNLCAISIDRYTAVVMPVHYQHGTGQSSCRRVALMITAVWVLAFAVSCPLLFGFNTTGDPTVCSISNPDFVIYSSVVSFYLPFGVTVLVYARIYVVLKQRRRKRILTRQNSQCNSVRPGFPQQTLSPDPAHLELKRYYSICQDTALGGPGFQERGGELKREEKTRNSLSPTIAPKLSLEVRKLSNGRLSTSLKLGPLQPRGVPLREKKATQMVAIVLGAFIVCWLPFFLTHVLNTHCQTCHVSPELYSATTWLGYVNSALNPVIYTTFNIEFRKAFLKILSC
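Agonist-mode cell screen: cells plated at 1500/well and incubated overnight at 37 °C, then exposed to library compounds for 90 min at 37 °C. Detection reagent was added for 30–60 min at room temperature, and luminescence was read.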
DRD3 antagonist – antagonists of human D3 dopamine receptor; D3R cells, DiscoveRx beta-arrestin luminescence, antagonist mode; active compounds read low; max response, negative = inhibition, %; actives 2.5% (n = 360,000); in the data active = max response below about -50%; inconclusive = no clear call, values can overlap the other calls
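Cells plated overnight at 1500 cells/well, then exposed to library compounds with dopamine controls for 90 minutes at 37 degrees C. DiscoveRx reagent added for 30–60 minutes at room temperature; luminescence read, quantitative HTS format.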
a7 integrin act – activators of alpha7 integrin expression for muscular dystrophy. alpha7betagal myoblasts, beta-gal FDG fluorescence, 48 h. Potency, µM (top dose mostly 38.3 µM), actives largely listed as activators. actives 0.064% (n = 350,000); active = well fitted activation curve with a large enough effect; inconclusive = small, poorly fitted or top-dose-only effect; inactive = no such curve, though single readings can be large or run the other way; note: nearly all actives have a fitted effect of over 60% in size
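alpha7betagal+/- myoblasts (passage 13, 250/well) treated 48 h at 37C with compounds at 1:260 dilution of DMSO stock. Lysed, then beta-galactosidase activity read as FDG fluorescence (ex 480/em 540) after 30 min, with pre-read for autofluorescence.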
Large screens that a line does not name were inactive. An excerpt weighted towards active compounds, which were near 2.9% of everything screened.

CC(=O)N1CCN=C1SCc1ccccc1	none
Cc1cc(Br)ccc1NC(=O)CNC(=O)c1ccc(-n2cncn2)c([N+](=O)[O-])c1	none
Cc1ccc(NS(=O)(=O)c2cc(C(=O)Nc3cccc(N(C)S(C)(=O)=O)c3)ccc2C)c(C)c1	D3 ag 42.5
COc1cc(NC(=O)CSCc2ccc(Cl)cc2Cl)c(C(=O)O)cc1OC	none
Cc1ccc(Nc2c3c(nc4nncn24)CCC3)cc1	none (no result: DRD3 antagonist, a7 integrin act)
COc1ccc(OC)c(N(CC(=O)NC2CC2)S(=O)(=O)c2ccc(C)cc2)c1	none
Cc1ccc(C(=O)CN(CCC(=O)O)C(=O)c2ccncc2)cc1	D3 ag 31.4
OC(CN1CCN(c2ccc(F)cc2)CC1)c1ccc(Cl)cc1 (stereo not given)	DRD3 antagonist inconclusive
CC(C)CC1Nc2ncnc(N3CCN(c4ccccc4)CC3)c2N(Cc2ccc(Br)cc2)C1=O (stereo not given)	none
CC1=C/C(=N\NC(=S)Nc2cccnc2)CC(C)(C)C1	DRD3 antagonist -51
CCOc1cccc(NC(=O)C2CC(=O)N(C)C(=Nc3ccccc3)S2)c1 (stereo not given)	none
C=CCC1(CC=C)CCCN1C(=O)c1cc(COc2cccc(C(F)(F)F)c2)on1	none
O=C(NCCNC(=O)c1ccco1)c1ccc(F)cc1	none
O=C(CCC(=O)N1CCOc2ccccc21)Nc1ccc(F)cc1F	none
CC1CCN(S(=O)(=O)c2ccc(NC(=O)CN3CCN(c4ccccc4)CC3)cc2)CC1	D3 ag 109.6
CCCOC(=O)c1ccc2c(c1)C(=O)N(c1ccccc1)C2=O	none
Cc1ccc(N2CC(C(=O)N3CCC(C(=O)Nc4cccc(Br)c4)CC3)CC2=O)cc1 (stereo not given)	none
COc1ccc(CCN2CC(C(=O)Nc3cccc(C(C)=O)c3)CC2=O)cc1OC (stereo not given)	DRD3 antagonist -61
COc1ccc(CN2CCC(CNC(=O)NC3CCCCC3)CC2)cc1	DRD3 antagonist -54
COc1ccc(NC(=O)N2CCCC(c3ccccc3)C2)cc1 (stereo not given)	D3 ag 33
COc1ccc(NC(=O)CSc2n[nH]c(N)n2)c([N+](=O)[O-])c1	DRD3 antagonist -91.9
CCN(CC)CCN(C(=O)c1ccc2c(c1)OCCO2)c1nc2cc(C)cc(C)c2s1	DRD3 antagonist inconclusive
CCCCCCC[C@@H](C/C=C/CCC(=O)N(C)C/C(=C/Cl)C/C(=C\C(=O)N1CC(OC)=CC1=O)OC)OC	a7 integrin act inconclusive
O=c1[nH]c(-c2ccccn2)nc2ccccc12	DRD3 antagonist -74.1
CCCCn1nnnc1C(c1ccccc1OC(F)(F)F)N1CCN(C/C=C/c2ccccc2)CC1 (stereo not given)	DRD3 antagonist -59 (no result: a7 integrin act)
CCn1cc(/C=C(\NC(=O)c2ccc(C)cc2)C(=O)NCCCN2CCOCC2)c2ccccc21	none
NCCNC(=O)c1ncsc1-c1cccc(F)c1	DRD3 antagonist -52 (no result: a7 integrin act)
O=C(CSc1nnc(NCc2ccccc2)s1)N1CCOCC1	none
Cc1nnc(NC(=O)CCC(=O)N2CCN(CCOc3cccc4ccccc34)CC2)s1	DRD3 antagonist inconclusive
CCOC(=O)CSc1nc(=O)n2cc(C)ccc2n1	none
Cc1cc(C)c2c(c1)OC(O)(C(F)F)CC2=O (stereo not given)	none
CS(=O)(=O)N(Cc1ccccc1)c1ccc(C(=O)Nc2ccccc2Sc2ccccc2)cc1	none
O=C(CCN1CCCCC1)Nc1cccc(Cl)c1	DRD3 antagonist inconclusive
CCOC(=O)C1=C(C)NC(C)=C(C(=O)OC)C1c1cccc([N+](=O)[O-])c1 (stereo not given)	none (no result: a7 integrin act)
CCc1nc2ccc(C(=O)NCCCN3CCCC3=O)cn2c1N(CC)C(C)=O	DRD3 antagonist -56 (no result: a7 integrin act)
O=C(CN1CCCCC1)NC(=O)NC1CCCC1	none
COc1ccc(-c2coc3c(C(=O)NCc4ccco4)cccc23)c(C)c1	none (no result: a7 integrin act)
CC(C)(C)NC(=O)N1CCCC(C(=O)c2cccc(Cl)c2)C1 (stereo not given)	DRD3 antagonist inconclusive
Cc1ccc(S(=O)(=O)N2CCOCC2)cc1NC(=O)CNCc1ccc(Cl)cc1Cl	none
O=C(NCc1ccc2c(c1)CCO2)Nc1ccccc1	none
CCN1CCN(C(=O)Cn2c(=O)sc3ccccc32)CC1	DRD3 antagonist -98
Cc1ccc(N2CCN(C(=O)C3CCCN(c4ncnc5c4nc4n5CCCCC4)C3)CC2)c(C)c1 (stereo not given)	none
Cc1ccc(NC(=O)c2ccc(NCCN)c([N+](=O)[O-])c2)cc1	none
COc1cccc2c1C(=O)c1c(O)c3c(c(O)c1C2=O)C[C@@](O)(C(C)=O)C[C@@H]3O[C@H]1C[C@H](N)[C@H](O)[C@H](C)O1	DRD3 antagonist -78 (no result: a7 integrin act)
COc1ccc(C#Cc2ccc3c(c2)c(=O)c2ccccc2n3C)cc1	none
CC(C)(C)c1nnc(N/N=C/c2ccccc2O)n(N)c1=O	D3 ag 33
COCc1ccc(-c2c(-c3ccsc3)oc(=O)c3cc(OC)c(OC)cc23)cc1	D3 ag 42
CC(=O)N1CCc2c(sc3c2c(=O)n(Cc2ccccc2)c(=O)n3Cc2ccccc2Cl)C1	none (no result: DRD3 antagonist, a7 integrin act)
COc1ccc(N(C(=O)c2snc(C(N)=O)c2N)C(C(=O)NC2CCCC2)c2ccco2)cc1 (stereo not given)	none
COc1cccc2[nH]c3c(N4CCc5ccccc5C4)ncnc3c12	none
CCCC(c1nnnn1CCc1ccccc1)N1CCN(C(=O)c2ccco2)CC1 (stereo not given)	DRD3 antagonist -51.0
COc1ccc(NC(=O)Cn2c(=O)n(CC3CCCO3)c(=O)c3ccccc32)cc1 (stereo not given)	none (no result: DRD3 antagonist, a7 integrin act)
COc1ccc(-c2coc3c(C(=O)NCC4CC4)cccc23)c(C)c1	D3 ag 56.0 (no result: a7 integrin act)
CCN(CCO)Cc1csc2cc(C)ccc12	none
CCOc1ccc2[nH]c(=O)c(CN(Cc3ccco3)C(=O)c3ccc(Br)cc3)cc2c1	none
CN(C)C(=O)CCc1ccc2c3c([nH]c2c1)[C@]1(C)[C@@H](C(=O)N2CCOCC2)C[C@H](CC(=O)NCC24CC5CC(CC(C5)C2)C4)C(=O)N1CC3	none
O=P(OC1CCCCC1)(OC1CCCCC1)C(Nc1ccccc1)c1cccnc1 (stereo not given)	none
O=C(OCC(=O)N1CCCCC1)c1cc(NS(=O)(=O)c2ccc(Cl)c([N+](=O)[O-])c2)ccc1O	DRD3 antagonist -50
O=c1nc(/C=C/c2cc([N+](=O)[O-])ccc2Cl)cc(C(F)(F)F)[nH]1	DRD3 antagonist -69
CC(=O)N1CCc2cc(S(=O)(=O)N3CCCCC3C)ccc21 (stereo not given)	none
CC(C)(Nc1ccccc1)C(=O)c1ccccc1	none
CCCCn1c(=N)n(CCCOc2ccc(F)cc2)c2ccccc21	none (no result: DRD3 antagonist, a7 integrin act)
Cc1ccc(C2=CC(c3ccc(N(C)C)cc3)n3nnnc3N2)cc1 (stereo not given)	none
COc1ccccc1CCNC(=O)CSCC(=O)Nc1ccccc1F	none
CCOc1ccc(-c2cc3nc(C4CCN(C(=O)OC(C)(C)C)CC4)c(C(=O)Nc4cccc(C(F)(F)F)c4)cn3n2)cc1	none (no result: DRD3 antagonist, a7 integrin act)
Cc1ccc(C(C)NC(=O)C23CC4CC(CC(C4)C2)C3)cc1 (stereo not given)	none

Source: PubChem
